# Laboratory results from the supplement of paper PMC8728848.
# The entries come from a sample that favours the strongest signals as a whole.
# Key:
# Assay in all cases: glycan array binding signal (z-score within array); higher = stronger binding
# Conditions in all cases: glycan notation: IUPAC condensed, linker removed
# [1] = molecular target: Neu5Ac(a2-3)Gal(b1-3)GalNAc(b1-4)[Neu5Ac(a2-8)Neu5Ac(a2-3)]Gal(b1-4)Glc
# In short: (§1)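 Glycan array data came from 3228 arrays in the Consortium for Functional Glycomics database, and only arrays with an available protein sequence were kept. Glycan names were put into IUPAC-condensed notation, and columns mapping to the same glycan were averaged. The binding signal is a within-array Z-score, averaged across arrays of one protein sequence run at different concentrations or buffers and across linkers. A negative Z-score can be read as non-binding.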
# [2] = molecular target: Neu5Ac(a2-3)Gal(b1-4)GlcNAc(b1-2)[Neu5Ac(a2-3)Gal(b1-4)GlcNAc(b1-4)]Man(a1-3)[GlcNAc(b1-4)][Neu5Ac(a2-3)Gal(b1-4)GlcNAc(b1-4)Man(a1-6)]Man(b1-4)GlcNAc(b1-4)GlcNAc
# In short: as §1
# [3] = molecular target: Neu5Ac(a2-3)Gal(b1-4)[Fuc(a1-3)]GlcNAc
# In short: as §1
# [4] = molecular target: Neu5Ac(a2-3)Gal(b1-4)[Fuc(a1-3)]GlcNAc6S
# In short: as §1
# [5] = molecular target: Neu5Ac(a2-6)Gal(b1-4)GlcNAc(b1-2)Man(a1-3)[Neu5Ac(a2-6)Gal(b1-4)GlcNAc(b1-2)Man(a1-6)]Man(b1-4)GlcNAc(b1-4)[Fuc(a1-6)]GlcNAc
# In short: as §1
# [6] = molecular target: Neu5Ac(a2-6)Gal(b1-4)GlcNAc(b1-2)Man(a1-6)[Gal(b1-4)GlcNAc(b1-2)Man(a1-3)]Man(b1-4)GlcNAc(b1-4)GlcNAc
# In short: as §1
# [7] = molecular target: Neu5Ac(a2-6)Gal(b1-4)GlcNAc(b1-3)Gal(b1-4)GlcNAc(b1-3)GalNAc
# In short: as §1
# [8] = molecular target: Neu5Ac(a2-8)Neu5Ac(a2-3)Gal(b1-3)GalNAc(b1-4)[Neu5Ac(a2-3)]Gal(b1-4)Glc
# In short: as §1
# [9] = molecular target: Neu5Ac(a2-8)Neu5Ac(a2-3)[Gal(b1-3)GalNAc(b1-4)]Gal(b1-4)Glc
# In short: as §1
# [10] = molecular target: Neu5Ac(b2-6)GalNAc
# In short: as §1
# [11] = molecular target: Neu5Ac9Ac(a2-3)Gal(b1-3)GlcNAc
# In short: as §1
# [12] = molecular target: Neu5Gc(a2-3)Gal(b1-4)GlcNAc(b1-3)Gal(b1-4)GlcNAc(b1-2)Man(a1-3)[Neu5Gc(a2-3)Gal(b1-4)GlcNAc(b1-3)Gal(b1-4)GlcNAc(b1-2)Man(a1-6)]Man(b1-4)GlcNAc(b1-4)GlcNAc
# In short: as §1
# [13] = molecular target: Neu5Gc(a2-6)Gal(b1-4)GlcNAc
# In short: as §1
# [14] = molecular target: Fuc(a1-2)Gal(b1-4)Glc
# In short: as §1
# [15] = molecular target: Fuc(a1-2)Gal(b1-4)GlcNAc(b1-3)Gal(b1-4)GlcNAc
# In short: as §1
# [16] = molecular target: Fuc(a1-2)Gal6S(b1-4)GlcNAc
# In short: as §1
# [17] = molecular target: Fuc(a1-2)[GalNAc(a1-3)]Gal(b1-4)GlcNAc
# In short: as §1
# [18] = molecular target: Fuc(a1-2)[GalNAc(a1-3)]Gal(b1-4)[Fuc(a1-3)]GlcNAc
# In short: as §1
# [19] = molecular target: Gal(a1-3)Gal(b1-3)GlcNAc
# In short: as §1
# [20] = molecular target: Gal(a1-3)GalNAc
# In short: as §1
# [21] = molecular target: Gal(a1-4)Gal(b1-4)GlcNAc(b1-3)Gal(b1-4)Glc
# In short: as §1
# [22] = molecular target: Gal(a1-4)GlcNAc
# In short: as §1
# [23] = molecular target: Gal(b1-3)[Fuc(a1-4)]GlcNAc(b1-2)Man(a1-3)[Gal(b1-3)[Fuc(a1-4)]GlcNAc(b1-2)Man(a1-6)]Man(b1-4)GlcNAc(b1-4)[Fuc(a1-6)]GlcNAc
# In short: as §1
# [24] = molecular target: Gal(b1-3)[Neu5Ac(a2-6)]GalNAc
# In short: as §1
# [25] = molecular target: Gal(b1-4)Glc6S
# In short: as §1
# [26] = molecular target: Gal(b1-4)GlcNAc(b1-3)GalNAc
# In short: as §1
# [27] = molecular target: Gal(b1-4)GlcNAc(b1-3)[Gal(b1-4)GlcNAc(b1-6)]Gal(b1-4)GlcNAc
# In short: as §1
# [28] = molecular target: Gal3S(b1-4)GlcNAc
# In short: as §1
# [29] = molecular target: Gal3S(b1-4)[Fuc(a1-3)]Glc6S
# In short: as §1
# [30] = molecular target: Gal4S6S(b1-4)GlcNAc
# In short: as §1
# [31] = molecular target: GalNAc(a1-3)GalNAc
# In short: as §1
# [32] = molecular target: GlcA(b1-3)Gal
# In short: as §1
# [33] = molecular target: GlcNAc(a1-4)Gal(b1-4)GlcNAc(b1-3)Gal(b1-4)[Fuc(a1-3)]GlcNAc(b1-3)Gal(b1-4)[Fuc(a1-3)]GlcNAc
# In short: as §1
# [34] = molecular target: GlcNAc(b1-2)Man(a1-3)[GlcNAc(b1-2)Man(a1-6)]Man(b1-4)GlcNAc(b1-4)[Fuc(a1-6)]GlcNAc
# In short: as §1
# [35] = molecular target: GlcNAc3Prop(b1-4)GlcNAc
# In short: as §1
# [36] = molecular target: Kdn(a2-3)Gal(b1-3)GlcNAc
# In short: as §1
# [37] = molecular target: Man(a1-2)Man(a1-2)Man(a1-3)Man
# In short: as §1
# [38] = molecular target: Man(a1-3)[Man(a1-6)]Man
# In short: as §1
# [39] = molecular target: Man(a1-3)[Man(a1-6)]Man(b1-4)GlcNAc(b1-4)GlcNAc
# In short: as §1
# [40] = molecular target: Neu5Ac(a2-3)Gal
# In short: as §1
# [41] = molecular target: Neu5Ac(a2-3)Gal(b1-3)GalNAc
# In short: as §1
# [42] = molecular target: Neu5Ac(a2-3)Gal(b1-3)[Neu5Ac(a2-3)Gal(b1-4)]GlcNAc
# In short: as §1
# [43] = molecular target: Neu5Ac(a2-3)Gal(b1-4)GlcNAc(b1-3)GalNAc
# In short: as §1
# [44] = molecular target: Neu5Ac(a2-3)Gal(b1-4)GlcNAc6S
# In short: as §1
# [45] = molecular target: Neu5Ac(a2-3)Gal(b1-4)[Fuc(a1-3)]GlcNAc(b1-6)[Gal(b1-3)]GalNAc
# In short: as §1
# [46] = molecular target: Neu5Ac(a2-6)Gal(b1-4)GlcNAc(b1-3)Gal(b1-4)[Fuc(a1-3)]GlcNAc(b1-3)Gal(b1-4)[Fuc(a1-3)]GlcNAc
# In short: as §1
binder,measurement,setting,value
SP16663B-bot-321-25-321 (Bacteroides ovatus) (protein) DDDDEVTMNSKFYLSTKVFPVDSYEASLSVILKDNSVVVNELQPNYRFVACATERLSKDVKITADSDDNLVSAYNKANDTEYNILPAENYSFTNKTVTIENGESVSGDSIKIELLNVGSLTTEGGYLLPVTISSIEGNNLDALSSNRGVVYLKIQNIHVNVESGQPAEGTLIADRSGWTVKVAPTTRGDAKNLIDGTNSDVARDGGAEYWLTVDIGKVQTLTGIRNKCYASSYSPTAVEVFTSSDGAKWKSIGAVTISKSGTQYIKFSKAVETRYLKYYVKQGPNTVSLTEFDLYAK,glycan array binding signal (z-score),[1],0.469
same,glycan array binding signal (z-score),[2],-0.146
same,glycan array binding signal (z-score),[3],-0.258
same,glycan array binding signal (z-score),[4],-0.406
same,glycan array binding signal (z-score),[5],0.583
same,glycan array binding signal (z-score),[6],-0.492
same,glycan array binding signal (z-score),[7],-0.34
same,glycan array binding signal (z-score),[8],-0.244
same,glycan array binding signal (z-score),[9],0.154
same,glycan array binding signal (z-score),[10],-0.878
same,glycan array binding signal (z-score),[11],0.033
same,glycan array binding signal (z-score),[12],-0.142
same,glycan array binding signal (z-score),[13],0.696
"LERP (Drosophila melanogaster), B7Z0Q8 (protein) MRCSLQKDCAAPTQENFRQMRFPIVISLLLLLFCSGESVAADAANQLKFSTTECKLKEPIYGSTFDFSGLHSDLAHVVKSMNIGGDQFEFNICGNLSRTCNGESNVAACLKRQGKEYILGRQHELFYNNGNMFLKYKSGAKCDNGTADKPNYQLHVMFSCDYTLDAQPMHVTPYANEVCSFYISYRTPLACLSIPEGLQSNSCRVGDTKSNGTFDLMPLSDSNYHTSNRQGAFFVINVCKPVLYGENSMCPAGSSVCLFDSKATNPKERFINFGNVQTHPVVEKGQLLLRHESPTPCAKNSSANYTSVIYFSCDKFIRNAHPEFAGLGADSCTYQFNFATPLACNDLKPCTAFTSTNELLDLSSLSSKPARTLLKDGKNYTIAVCAHAGAPCQENGGACYEQNSTTISLGNSNSQLRFNQTGSLYLLYEDGAECSTATGMRRWSTKIEFVCANNATKDNGASTAGGSDSLKIIEDSNCQLLIQYQTPLACREPIRCKATTYVDHTNDGLGSSGDELIDLTPLISATDNYEARVELPASMEHLVPKTTKFFLNVCRPLVPKYQLGCAGGSAACMAKVTAAGAPEEERSMGFPLVSLTQRNRTFAELAYLKGDPCPTDNTSELSTHILFNCNMRAGRGQPVLRSVEDCAYRFEWETNVFCPPHECTFSADTCDLVHDELGRRFNFKSAPFTKDGKIEIDYNATKMSVNICGAHRKAMTDYSQALVNIFFTHESPNCGREGTMNVQIRLICSDQTESSSTISSDQQCNLLYVQRTPSICEFLSLGATQQNFESNGSTSSSTSSSSTSTTTSTTTQASPAGKPTKAATSTTTTTVGPDPAATPIGPTASVGTILGAILSVTFCVTCLGLLAFSPARRQRIRRLFRRSNSAVRYSRVQSNEEANLLLEPNGEFTESDDDMLL",glycan array binding signal (z-score),[14],-1.18
same,glycan array binding signal (z-score),[15],0.534
same,glycan array binding signal (z-score),[16],-0.168
same,glycan array binding signal (z-score),[17],0.43
same,glycan array binding signal (z-score),[18],1.65
same,glycan array binding signal (z-score),[19],-0.704
same,glycan array binding signal (z-score),[20],-0.56
same,glycan array binding signal (z-score),[21],2.8
same,glycan array binding signal (z-score),[22],-0.583
same,glycan array binding signal (z-score),[23],5.88
same,glycan array binding signal (z-score),[24],-0.837
same,glycan array binding signal (z-score),[25],-0.389
same,glycan array binding signal (z-score),[26],0.146
same,glycan array binding signal (z-score),[27],-0.458
same,glycan array binding signal (z-score),[28],-0.01
same,glycan array binding signal (z-score),[29],1.16
same,glycan array binding signal (z-score),[30],0.955
same,glycan array binding signal (z-score),[31],-0.435
same,glycan array binding signal (z-score),[32],-0.753
same,glycan array binding signal (z-score),[33],3.64
same,glycan array binding signal (z-score),[34],6.93
same,glycan array binding signal (z-score),[35],-0.064
same,glycan array binding signal (z-score),[36],-0.084
same,glycan array binding signal (z-score),[37],5.38
same,glycan array binding signal (z-score),[38],-0.079
same,glycan array binding signal (z-score),[39],2.66
same,glycan array binding signal (z-score),[40],-0.653
same,glycan array binding signal (z-score),[41],0.949
same,glycan array binding signal (z-score),[42],-0.204
same,glycan array binding signal (z-score),[43],0.38
same,glycan array binding signal (z-score),[44],0.734
same,glycan array binding signal (z-score),[3],-1.2
same,glycan array binding signal (z-score),[45],2.71
same,glycan array binding signal (z-score),[46],-0.095
